From PubChem BioAssay AID430 (Sanford-Burnham Center for Chemical Genomics, 2006)
About 1,100 (1.7%) of roughly 63,000 compounds were called active. No stated cut-off is given here; in the data, active means cytotoxicity above about 50%; inactive means the rest. The sample as a whole holds a higher share of actives than the screen did. Potency and affinity values are given separately.

Test: cytotoxicity in HPDE-C7 cells, cell-based, fluorescence, HTS (AID 430);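 further: cells exposed to compound for 48 hours before viability readout; 0% = vehicle and 100% = reference cytotoxic drug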
Conditions: HPDE-C7 pancreatic duct cells viability, at 10 µM, active compounds read high

Compound	cytotoxicity
CCOC(=O)c1ccccc1NC(=O)c1cccs1	-6% (inactive)
COc1ccc(C(=O)N2CCN(c3ccc(C)cc3C)CC2)cc1OC	-9.6% (inactive)
CCOc1cc(C#N)c(NC(=O)c2cccnc2)cc1OCC	51.5% (active)
O=C(Cc1ccc(S(=O)(=O)N2CCOCC2)s1)Nc1ccc2c(c1)CCC2	3.3% (inactive)
COc1ccccc1C(=O)N1CCN(c2cccc(C(F)(F)F)c2)CC1	60.8% (active)
Cc1[nH]n2c(=O)cc(C(C)C)nc2c1-c1ccccc1	12.7% (inactive)
Cc1ccccc1NC(=O)c1c(F)c(F)c(F)c(F)c1F	-10.5% (inactive)
COc1ccc(OC(=O)c2cc3ccccc3o2)cc1	-0.5% (inactive)
CCOc1ccc(S(=O)(=O)N2Cc3ccccc3CC2C(=O)NCCCn2ccnc2)cc1 (stereo unspecified)	1.9% (inactive)
CCCCOc1ccc(S(=O)(=O)Nc2cccnc2)cc1	-5.2% (inactive)
Cn1c(N2CCCCC2)nc2c1c(=O)n(Cc1cccc(Br)c1)c(=O)n2C	-15.8% (inactive)
CCCCNC(=O)c1cc2c(=O)n3cccc(C)c3nc2n1C	-12.6% (inactive)
Cc1ccc(-c2nn3c(C)nnc3s2)cc1NC(=O)c1ccc(OC(C)C)cc1	-1% (inactive)
CCOC(=O)Oc1ccc2oc(=O)cc(C)c2c1	4.4% (inactive)
CCOC(=O)c1sc(NC(=O)c2ccco2)nc1C	-1.4% (inactive)
Cc1cccc(NC(=O)Cn2c(C)c(C#N)c3ccccc32)c1C	-4.9% (inactive)
COc1cc(C2CC(=O)c3cnc(N4CCN(Cc5ccccc5)CC4)nc3C2)cc(OC)c1OC (stereo unspecified)	46% (inactive)
COCc1cc(=O)[nH]c(Nc2nc(C)c3ccc(C)cc3n2)n1	5.4% (inactive)
CN1CCN(Cc2c(O)ccc3c(=O)c(Oc4ccccc4Cl)c(C(F)(F)F)oc23)CC1	-17% (inactive)
Cc1cc(SCC#N)n2nc(C)c(-c3ccccc3)c2n1	-24.7% (inactive)
CC(NC(=O)Cc1ccsc1)c1ccc(S(N)(=O)=O)cc1 (stereo unspecified)	5.5% (inactive)
